About 83,000 compounds went through this panel and 20% of them were active in at least one assay; those are over-represented in the sample as a whole.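 The test compound was applied at a single concentration to cells in 96-well plates for 48 hours, and percent growth was recorded.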 A number with no mark means an inactive call. Calls of active or inactive are those of the source. How the source made its calls: active means growth percent below 10; inactive means the rest.
What was measured:
Assay in all cases: NCI-60 one-dose screen, 48 h (100 = growth as untreated, 0 = no growth, -100 = all killed)
DU-145 prostate = details: 10 µM
K-562 leukemia = details: 10 µM
MALME-3M melanoma = details: 10 µM
MDA-MB-231 breast = details: 10 µM
SF-268 CNS = details: 10 µM
SF-295 CNS = details: 10 µM
SF-539 CNS = details: 10 µM
UACC-257 melanoma = details: 10 µM
M14 melanoma = details: 10 µM
HCT-15 colon = details: 10 µM
HT29 colon = details: 10 µM
SNB-75 CNS = details: 10 µM
SNB-19 CNS = details: 10 µM
U251 CNS = details: 10 µM
PC-3 prostate = details: 10 µM
SK-MEL-5 melanoma = details: 10 µM
LOX IMVI melanoma = details: 10 µM
SK-MEL-28 melanoma = details: 10 µM
UACC-62 melanoma = details: 10 µM unless noted
RXF 393 renal = details: 10 µM

SMILES	growth (DU-145 prostate)	growth (K-562 leukemia)	growth (MALME-3M melanoma)	growth (MDA-MB-231 breast)	growth (SF-268 CNS)	growth (SF-295 CNS)	growth (SF-539 CNS)	growth (UACC-257 melanoma)	growth (M14 melanoma)	growth (HCT-15 colon)	growth (HT29 colon)	growth (SNB-75 CNS)	growth (SNB-19 CNS)	growth (U251 CNS)	growth (PC-3 prostate)	growth (SK-MEL-5 melanoma)	growth (LOX IMVI melanoma)	growth (SK-MEL-28 melanoma)	growth (UACC-62 melanoma)	growth (RXF 393 renal)
CCS(=O)(=O)c1cc(=O)[nH]c(=O)[nH]1	109%	128%	56.9%	101%	105%	122%	111%	44.4%	87.1%	109%	101%	82.4%	102%	93.8%	124%	93.2%	101%	98.9%		
O=C(O)CCCCNC(=O)c1ccccc1	110%	89.3%	110%	99.1%	102%	95.1%	99.8%	107%	98.8%	102%	101%	103%	108%	98.5%	100%	101%	91.8%	111%	110%	
C#CC(C(C)C)N(CCO)CCCC (stereo unspecified)	112%	102%	116%	113%	102%		90.4%	97.4%	108%	94.9%	117%	83.6%	107%	97.7%	94.7%	100%	107%	101%	107%	100%
CCN(CC)CCCC(C)Nc1ccnc(/C=C/c2ccc(Cl)cc2)c1 (stereo unspecified)	49.6%	0.277% (active)	-60.6% (active)	-28.3% (active)	9.89% (active)		-69.2% (active)	-77.7% (active)	-85.9% (active)	-33.4% (active)		-49.3% (active)	53.6%	-58.1% (active)	45.5%	-96.7% (active)	-71.2% (active)	-87.5% (active)	-55.8% (active)	-61.8% (active)
NCCCN	107%	103%	95.5%	106%	103%		102%		112%	101%	111%	79.8%	104%	95.5%	102%	102%	112%	104%	109%	115%
CCCCC(=O)c1ccc(OC)cc1	104%	105%	94%	109%	107%	92%	110%	91.2%	99.4%	91.3%	107%	101%	104%	97.9%	110%	96.5%	102%	111%	111%	
CCOC(=O)CCCC(=O)OCC	103%	101%	95.7%	100%	96.7%	101%	98.4%	99%	99.2%	104%	110%	87.8%	106%	99.9%	100%	106%	98.9%	109%	102%	
Nc1nc(N)c2cc(S(=O)(=O)c3cccc(C(F)(F)F)c3)ccc2n1	48%	17.7%	63.8%	67.9%	29.2%		51.4%	43.7%	44.5%	33.2%	22.9%		43.6%	32.2%	39.6%	28.3%	28.6%	69.9%	32.5%	62.2%
CCC/C=C(/C(C)=O)C(=O)OCC	114%	104%	118%	105%	84.5%	282%	117%	81.2%	118%	109%	111%	89.2%	94.8%	103%	88.5%	112%	102%	122%	95.1%	
O=C1NC(=O)C2C(=O)NC(=O)C1C21CCc2ccccc21 (stereo unspecified)	115%	98.2%	102%		111%	102%	93.7%	107%	103%	105%	123%	124%		106%	90.1%	96.3%	102%	113%	83.6%	99.3%
COC(=O)c1[nH]c(=O)c(C#N)c(C(=O)OC)c1C(=O)c1ccccc1	104%	102%	96.8%		99.4%	96.2%	97.1%	86.1%	107%	98.1%	113%	85.6%		96.8%	103%	100%	89.9%	101%	88.6%	122%
O=C(Cc1nc2ccc([N+](=O)[O-])cc2nc1CC(=O)c1cccnc1)c1cccnc1	76.5%	70.7%	68.5%		47%	54.5%	30.1%	78.6%	82.8%	58.3%	95.8%	4% (active)		37.7%	96.7%	74.5%	49.4%	80.6%	69.4%	20.1%
CC1(O)OC(COc2ccc(Cl)cc2)COC1O (stereo unspecified)	108%	104%	99.2%		104%	103%	97.3%	95.7%	109%	103%	116%	112%		100%	107%	101%	98.9%	107%	89.8%	107%
C=CCNc1nnc(C)s1	118%	106%	106%	102%	119%	115%	99.9%		103%	104%	116%	102%	109%	107%	89.6%	107%	97.8%	104%	97.1%	
Clc1ccc(-c2nnc(-c3cccc4ccccc34)o2)cc1	114%	104%	99.8%		103%	110%	94.8%	78%	103%	80.1%	89.3%	76.8%		90.2%	82.4%	93.7%	84.2%	107%		102%
COc1cc2c(cc1OC)[C@H](C(=O)O)[C@@H](c1ccc(OC(C)C)c(OC)c1)N(C)C2=O	114%	99.6%	94.8%	104%	116%	94.5%	94.4%		104%	101%	105%	90.4%	94.8%	97.3%	90%	102%	94.7%	116%	89.6%	
Cc1cc2nc(CC(=O)c3ccccc3)c(=O)[nH]c2cc1C	112%	90.1%	101%		108%	89.8%	95.6%	106%	87.2%	87.7%	97.5%	117%		95.4%	88.4%	96.1%	96.2%	109%	74.9%	101%
CCCCNC(=O)C(=O)NCCCC	103%	108%	95.4%		97.9%	102%	101%	105%	104%	105%	120%	116%		114%	105%	100%	102%	112%	92.6%	107%

SMILES	growth (DU-145 prostate)	growth (K-562 leukemia)	growth (MALME-3M melanoma)	growth (MDA-MB-231 breast)	growth (SF-268 CNS)	growth (SF-295 CNS)	growth (SF-539 CNS)	growth (UACC-257 melanoma)	growth (M14 melanoma)	growth (HCT-15 colon)	growth (HT29 colon)	growth (SNB-75 CNS)	growth (SNB-19 CNS)	growth (U251 CNS)	growth (PC-3 prostate)	growth (SK-MEL-5 melanoma)	growth (LOX IMVI melanoma)	growth (SK-MEL-28 melanoma)	growth (UACC-62 melanoma)	growth (RXF 393 renal)
Cc1cc2nc(CC(=O)c3cccc([N+](=O)[O-])c3)c(=O)[nH]c2cc1C	100%	73.7%	98.5%		98.1%	75.4%	88.2%	97%	81.4%	77%	68.2%	96.1%		95.1%	68%	97.9%	72.8%	97.7%	65%	107%
CN(C)CCC(=O)c1ccc(O)cc1	104%	104%	108%		95.5%	106%	104%	105%	104%	104%	105%	93.7%		100%	106%	99.9%	97.2%	110%		112%
CC(=O)CC(=O)N(C)C	104%	101%	98.7%		101%	95.8%	97.6%	99.3%	107%	95.1%	97.8%	80.1%		100%	92.8%	93.7%	94.1%	105%	88.8%	110%
c1c(-c2cc(C3CC3)[nH]n2)n[nH]c1C1CC1	111%	70.9%	92.2%		107%	98%	101%	90.8%	98.9%	103%	98.7%	112%		95.2%	98.1%	82.1%	77.8%	100%	87.2%	108%
COC(=O)c1cc(-c2ccc(Cl)c(Cl)c2)[nH]c(=O)c1C#N	108%	108%	89.1%		102%	96.1%	101%	98.4%	99.2%	96.3%	107%	99.2%			102%	98.9%	101%	100%	90.9%	109%
Cc1ccc(/C=C2\SC(=S)N(c3ccc(F)cc3)C2=O)o1	95.5%	77.8%	77%			73%	73.9%	102%	87.5%	88.1%	70.6%	24.7%		61%	96.1%	88.2%	68.8%	100%	85.2%	75%
Cc1cc(NC(=O)CSCC(=O)O)no1	112%	117%	96.8%		114%	94.2%	96.4%	95.4%	99.6%	96.7%	98.5%	102%		101%	98.6%	101%	103%	108%	94.7%	103%
CC(C)=C(NC(=O)c1ccccc1)C(=O)O	106%	102%	99%		96.1%	116%	110%	97.5%	108%	104%	99.6%	108%			87.8%	99%	101%	108%		103%
O=C1C=CC2=C3c4cc(O)c(O)cc4CC3(O)COC2=C1O (stereo unspecified)	119%	108%	124%	99.1%	107%	107%	90%		102%	105%	100%	88%	104%	105%	93.7%	138%	99.2%	119%	98.1%	
COC(=O)C(C)Oc1ccc(OC#N)cc1 (stereo unspecified)	105%	94.1%	93.1%		98.9%	96.3%	94.6%	104%	101%	99.7%	102%	88.9%		101%	86.4%	99%	93.2%	106%	86.8%	101%
O=C(O)c1ccc(S(=O)(=O)O)cc1	133%	114%	97.2%	107%	123%	107%	97.9%		117%	102%	107%	94.9%	106%	103%	88.2%	110%	97.3%	109%	102%	
c1csc(-c2cc(-c3cc(-c4cccs4)[nH]n3)n[nH]2)c1	106%	84.7%	88.3%		107%	96.8%	93.8%	109%	96.9%	98.9%	106%	128%		106%	87.3%	99.2%	87.2%	105%	84.4%	112%
CC(=O)Cc1cc(-c2cc(CC(C)=O)[nH]n2)n[nH]1	107%	99.5%	94.6%		98.5%	94.7%	98%	93%	99.5%	99.4%	102%	87.1%		97.7%	96.7%	99.6%		107%	90.3%	103%
O=C(N/N=C\c1cc(Br)cc(Br)c1O)N/N=C/c1cc(Br)cc(Br)c1O	75.2%	22.9%	70.2%	72%	51.1%	6.45% (active)	35.5%		55.2%	33.6%	105%	49%	68.2%	46.1%		45.3%	50.5%	81.9%	39%	
O=[N+]([O-])c1ccc(-c2noc(-c3cccs3)n2)cc1	89.3%	93.7%	91.7%		101%	72.9%	81.3%	100%	91.7%	84%	92.5%	83.2%		86.5%	90.3%	83.5%		99.5%	76.6%	92%
CCOC(=O)c1cc(/C=C/c2cccc(Cl)c2)on1	95.2%	31.6%	93.1%		93.7%	88.2%	89.6%	108%	78.8%	64.8%	78.8%	87.4%		87.5%	85.1%	96.9%	-3.76% (active)	104%	78.8%	97.1%
Nc1nc2c(c(-c3nc(N)nc4c3CCc3ccccc3-4)n1)CCc1ccccc1-2	107%	99.2%	85.3%		103%	99.5%	93.1%	109%	105%	104%	112%	98.8%			86.9%		98.3%	115%	94.6%	115%
CS(=O)CC1=NC(=N)N=C1CS(C)=O (stereo unspecified)	111%	99.4%	98%		106%	98.1%	99.5%	86.6%	105%	102%	109%	97.7%		98.1%	98.7%		96.7%	108%	98.4%	107%

Reference: PubChem BioAssay (NCI)
